The values below come from ChEMBL document CHEMBL3988442, “University of Dundee, Small-Polar-MMV Screening Library” (2021).

Assay [1] concerns the target T1, Aspartate--tRNA(Asp/Asn) ligase (Mycobacterium tuberculosis (strain ATCC 25618 / H37Rv)) (UniProt P9WFW3). Also: in the data most compounds retested in dose-response had high values.
T1 sequence (whole entry): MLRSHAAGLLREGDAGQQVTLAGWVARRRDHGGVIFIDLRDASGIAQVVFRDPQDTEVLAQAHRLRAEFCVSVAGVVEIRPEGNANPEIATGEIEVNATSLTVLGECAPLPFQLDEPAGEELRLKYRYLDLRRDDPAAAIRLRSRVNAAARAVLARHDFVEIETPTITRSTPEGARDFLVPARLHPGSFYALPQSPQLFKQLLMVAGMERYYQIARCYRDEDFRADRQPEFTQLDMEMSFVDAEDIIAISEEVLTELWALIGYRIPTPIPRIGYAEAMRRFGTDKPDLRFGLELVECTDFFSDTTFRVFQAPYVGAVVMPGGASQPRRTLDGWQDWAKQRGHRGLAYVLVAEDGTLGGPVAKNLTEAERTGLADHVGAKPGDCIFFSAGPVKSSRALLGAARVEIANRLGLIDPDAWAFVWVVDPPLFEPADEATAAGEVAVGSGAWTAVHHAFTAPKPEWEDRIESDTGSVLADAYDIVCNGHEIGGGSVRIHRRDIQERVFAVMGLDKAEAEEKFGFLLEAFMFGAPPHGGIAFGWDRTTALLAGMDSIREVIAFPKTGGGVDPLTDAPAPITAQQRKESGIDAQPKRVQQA
The assay can be described thus: Assay for Asp RNA synthetase-1 from Mycobacterium tuberculosis. The format is functional. Further details: scale not given: direction of the effect not stated beside the values. The settings on record: 30 µM.

For assay [2], the target named is Shiga toxin 2 (Escherichia coli O157:H7) (UniProt P09385+P09386). The assay can be described thus: E. coli 0.157:H7 Shiga Toxin SOP - stx2 screening assay. The settings on record: 30 µM. On the set-up: scale not given: direction of the effect not stated beside the values. The format is functional.

On to `CN(CC1CN(Cc2cn3ccsc3n2)CCO1)c1cccnn1` (centres undefined), for which the figures for the Percent Effect in assay [1] and in assay [2] were -3.78% and -9.36%, respectively.

`CCc1ccc(CN2C[C@@H]3OCCN(c4ccnc(N(C)C)n4)[C@@H]3C2)o1`: the Percent Effect in assay [1] was -6.22%; in assay [2], -25.6%.

Regarding `c1cnn(CCN2CCOC(Cn3cncn3)C2)c1` (centres undefined), the Percent Effect is 0.685% in assay [1] and -9.56% in assay [2].

Regarding `CN(C)C(=O)N1C[C@@H]2CC[C@H](C1)N(C(=O)CCCn1cncn1)C2`, the Percent Effect is 1.35% in assay [1] and 4.19% in assay [2].

As for `NC(=O)c1cc(C2CCCN(CCc3ccccn3)C2)n[nH]1` (centres undefined), the values for the Percent Effect in assay [1] and in assay [2] were -0.833% and -5.89%, respectively.

As to `CC(C)c1ncncc1C(=O)NCCN1CCCS1(=O)=O`, the figures for the Percent Effect in assay [1] and in assay [2] were -2.86% and 6.66%, respectively.

With `CCc1nc(C2CCCN(C(=O)c3ccc4c(c3)nnn4C)C2)no1` (centres undefined), the Percent Effect is 4.32% in assay [1] and -19.5% in assay [2].

With `CCCc1cc(C(=O)N2CCCC2c2cccnc2)[nH]n1` (centres undefined), the Percent Effect in assay [1] was 3.74%; in assay [2], 11.1%.

On to `COCCN1CCC2(CCCN(C(=O)c3cnoc3C)C2)C1=O` (centres undefined), for which the results for the Percent Effect in assay [1] and in assay [2] were 0.137% and -23%, respectively.

Consider `Cc1noc(Cl)c1CC(=O)N1CCCC(n2cccn2)C1` (centres undefined), for which the Percent Effect in assay [1] was determined as 2.08%; in assay [2] it was 32.6%.

Take `Cc1ccc(C(=O)N2CCN(Cc3ccsc3)CC2)n1C`: the Percent Effect in assay [1] came to 1.28%; in assay [2] it was 3.04%.

For the molecule `Cn1ccnc1CN1CCC2(CC1)CC(Oc1cccnc1)C2`, the values for the Percent Effect in assay [1] and in assay [2] were 0.874% and -18.2%, respectively.

Turning to `CN(C)CCN1CCOCC2(C1)CN(Cc1ccsc1)CCO2` (centres undefined), the Percent Effect is 6.63% in assay [1] and 3.8% in assay [2].

Turning to `CN1CCOC(CN(C(=O)Cc2ccccc2F)c2nccs2)C1` (centres undefined), the Percent Effect in assay [1] was -1.89%; in assay [2] it was -16%.

`O=C(CN(C1=NCCCC1)c1ccccc1)c1ccccc1`: the Percent Effect in assay [1] is 2.67%; in assay [2] it was -26.2%.

In the case of `O=C(CCc1nccs1)N1CCN(c2cccnn2)CC1`, the Percent Effect is -2.05% in assay [1] and 12.9% in assay [2].

With `Cc1cccc(-c2noc(CN3CC(n4cc(C)cn4)C3)n2)c1`, the Percent Effect in assay [1] is -0.577%; in assay [2], -2.34%.

With `O=C1CN(Cc2nnc(-c3ccc(Br)o3)o2)CCN1`, the Percent Effect in assay [1] was -1.11%; in assay [2], -65.1%.

`O=C(c1ccc(F)cc1)N1CCC2(CCCN2CC2CC2)CC1`: the Percent Effect in assay [1] is -2.16%; in assay [2] it was -20.9%.

Turning to `NC(=O)CCN1CCC(C(=O)c2cc(F)ccc2F)CC1`, the Percent Effect in assay [1] was 0.12%; in assay [2] it was -0.638%.

For `Cc1cc(N(C)C)nc(C2(C)CCCN2C(=O)c2cnccn2)n1` (centres undefined), the Percent Effect in assay [1] was 1.19%; in assay [2], -0.274%.

As to `CCC1(CC)Cc2ccccc2-c2nc(CN(C)C)nc(O)c21`, the Percent Effect in assay [1] is 8.36%; in assay [2], -1.34%.

With `CN(Cc1noc(C2CC2)n1)C1CCN(Cc2ccncc2)C1` (centres undefined), the results for the Percent Effect in assay [1] and in assay [2] were -0.189% and -32.1%, respectively.

As to `Cc1nnc(N2CCCC3(CN(Cc4ccc(C)s4)CCO3)C2)o1` (centres undefined), the Percent Effect is 0.479% in assay [1] and -45.3% in assay [2].

On to `COc1ccc(F)cc1CN1CCCC(c2cc(C(N)=O)[nH]n2)C1` (centres undefined), for which the Percent Effect was -5.13% in assay [1] and 1.05% in assay [2].

For the molecule `c1ccc(Cn2cc3c(n2)C(CNCc2ccco2)OCC3)nc1` (centres undefined), the Percent Effect is 6.18% in assay [1] and -26.1% in assay [2].

Regarding `Cc1ccccc1-c1cncc(C2CCN(C)CC2)n1`, the values for the Percent Effect in assay [1] and in assay [2] were 2.52% and -4.06%, respectively.

Regarding `Cc1ccc(-c2ncc(C(=O)NCCNC(=O)C(C)C)s2)c(C)c1`, the Percent Effect came to 2.19% in assay [1] and 11.7% in assay [2].

Turning to `COCC1c2c(cnn2CC2CC2)CCN1Cc1nccs1` (centres undefined), the results for the Percent Effect in assay [1] and in assay [2] were 0.524% and -52.1%, respectively.

As to `Cc1cc(CN(C)C(=O)c2ccc(C(F)(F)F)nc2)no1`, the Percent Effect in assay [1] is -0.926%; in assay [2], -2.99%.

For `Cc1ccc2c(c1)C1(CCNCC1)CN2C(=O)CN(C)C`, the Percent Effect is -0.657% in assay [1] and 6.1% in assay [2].

As to `Cn1cc(CN2CCCN(C(=O)c3cn4ccccc4n3)CC2)cn1`, the Percent Effect in assay [1] was 1.48%; in assay [2], -25.9%.

For `Cc1nc(CN2CCCN(C(=O)c3ccccn3)CC2)oc1C`, the figures for the Percent Effect in assay [1] and in assay [2] were -0.692% and 25.9%, respectively.

For `Cc1ccccc1CS(=O)(=O)CC(=O)NC1CCCCNC1=O` (centres undefined), the results for the Percent Effect in assay [1] and in assay [2] were -3.58% and -14.7%, respectively.

Turning to `Cc1ccc(C(=O)N2CCC3(CCN(C(=O)c4cccnc4)C3)CC2)o1`, the Percent Effect was 5.85% in assay [1] and -10.6% in assay [2].

Consider `CS(=O)(=O)NC1CCc2c(ccc(=O)n2CC2CC2)C1` (centres undefined), for which the Percent Effect in assay [1] was 2.4%; in assay [2] it was -5.71%.

On to `COc1c(CNC(c2ccc(F)cc2)c2nccn2C)c(C)nn1C` (centres undefined), for which the values for the Percent Effect in assay [1] and in assay [2] were -6.01% and -17.1%, respectively.

In the case of `CC(C(=O)NCc1ccc(-n2cncn2)nc1)n1ccnc1` (centres undefined), the Percent Effect in assay [1] stood at 5.56%; in assay [2], 19.8%.

Regarding `CCn1cc(CN2CCc3nc(N4CCOCC4)nc(O)c3CC2)cn1`, the Percent Effect in assay [1] is -1.83%; in assay [2], -19.4%.

Consider `CCOc1ccccc1OC1CCN(C(=O)c2cc[nH]n2)CC1`, for which the Percent Effect stood at 0.989% in assay [1] and 39.1% in assay [2].

As for `CC(C(=O)N1CCC(Nc2cccnn2)CC1)n1ccnc1` (centres undefined), the Percent Effect turned out to be 7.4% in assay [1] and 0.729% in assay [2].

For `COCCN1CCN(C(C)C(=O)Nc2ccnn2C(C)C)CC1` (centres undefined), the Percent Effect was 0.69% in assay [1] and -2.27% in assay [2].

Take `CCN(CC1CCOC1)C(=O)Nc1ccc(N2CCCC2)nc1` (centres undefined): the Percent Effect was found to be 0.3% in assay [1] and 1.73% in assay [2].

With `CS(=O)(=O)N1Cc2nccn2CC(Cn2ncccc2=O)C1` (centres undefined), the Percent Effect is 1.17% in assay [1] and -8.61% in assay [2].

Regarding `O=C(c1cc(Cl)c2c(c1)OCCO2)N1CCCC(n2cncn2)C1` (centres undefined), the Percent Effect in assay [1] is -7.78%; in assay [2], 10.4%.

As to `COc1cc(C(=O)N2CCCS2(=O)=O)ccc1C`, the Percent Effect in assay [1] is -7.63%; in assay [2], -10.8%.

Consider `O=C(c1ccc(F)cc1Cl)N1CCC(Nc2cccnn2)CC1`, for which the values for the Percent Effect in assay [1] and in assay [2] were 4.05% and -21.1%, respectively.
